This passage reports inhibition results from PubChem BioAssay.

A word on the inhibition: it is the change of the read-out against control, counted positive when it falls.

Unmarked numbers belong to inactive results. Calls of active or inactive are those of the source.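 Rule for the calls, unless noted: active = mean inhibition over 43.08%, the solvent-only control mean plus 3 SD; inactive = the rest.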

Test [1] addresses Nuclear receptor coactivator 3 (Homo sapiens) (UniProt Q9Y6Q9). Kind of test: NCOA3 GAL4-fusion reporter inhibition – cell-based, luminescence, quadruplicate, confirmation (AID 588792).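 Note: 0% = DMSO treated cells and 100% = gossypol at 36 µM.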 The following applies: HEK293 GAL4-SRC3 luciferase reporter, at 3.6 µM, stronger effect = higher value.
Test [2] deals with transactivating tegument protein VP16 (Human herpesvirus 1), Gal4-VP16 luciferase reporter. Kind of test: repression of VP16-driven luciferase reporter – cell-based, luminescence, high throughput, counter-screen for SRC3 inhibitor project (AID 588794; in the data active = inhibition above about 30%). The settings on record: mammalian cells, at 3.6 µM, stronger effect = higher value. (In general: Reporter assays use an easily measured gene product as a stand-in for the process of interest.)

Nuclear receptor coactivator 3 (Homo sapiens), sequence (Q9Y6Q9 whole entry, looked up, the tested form may be a part): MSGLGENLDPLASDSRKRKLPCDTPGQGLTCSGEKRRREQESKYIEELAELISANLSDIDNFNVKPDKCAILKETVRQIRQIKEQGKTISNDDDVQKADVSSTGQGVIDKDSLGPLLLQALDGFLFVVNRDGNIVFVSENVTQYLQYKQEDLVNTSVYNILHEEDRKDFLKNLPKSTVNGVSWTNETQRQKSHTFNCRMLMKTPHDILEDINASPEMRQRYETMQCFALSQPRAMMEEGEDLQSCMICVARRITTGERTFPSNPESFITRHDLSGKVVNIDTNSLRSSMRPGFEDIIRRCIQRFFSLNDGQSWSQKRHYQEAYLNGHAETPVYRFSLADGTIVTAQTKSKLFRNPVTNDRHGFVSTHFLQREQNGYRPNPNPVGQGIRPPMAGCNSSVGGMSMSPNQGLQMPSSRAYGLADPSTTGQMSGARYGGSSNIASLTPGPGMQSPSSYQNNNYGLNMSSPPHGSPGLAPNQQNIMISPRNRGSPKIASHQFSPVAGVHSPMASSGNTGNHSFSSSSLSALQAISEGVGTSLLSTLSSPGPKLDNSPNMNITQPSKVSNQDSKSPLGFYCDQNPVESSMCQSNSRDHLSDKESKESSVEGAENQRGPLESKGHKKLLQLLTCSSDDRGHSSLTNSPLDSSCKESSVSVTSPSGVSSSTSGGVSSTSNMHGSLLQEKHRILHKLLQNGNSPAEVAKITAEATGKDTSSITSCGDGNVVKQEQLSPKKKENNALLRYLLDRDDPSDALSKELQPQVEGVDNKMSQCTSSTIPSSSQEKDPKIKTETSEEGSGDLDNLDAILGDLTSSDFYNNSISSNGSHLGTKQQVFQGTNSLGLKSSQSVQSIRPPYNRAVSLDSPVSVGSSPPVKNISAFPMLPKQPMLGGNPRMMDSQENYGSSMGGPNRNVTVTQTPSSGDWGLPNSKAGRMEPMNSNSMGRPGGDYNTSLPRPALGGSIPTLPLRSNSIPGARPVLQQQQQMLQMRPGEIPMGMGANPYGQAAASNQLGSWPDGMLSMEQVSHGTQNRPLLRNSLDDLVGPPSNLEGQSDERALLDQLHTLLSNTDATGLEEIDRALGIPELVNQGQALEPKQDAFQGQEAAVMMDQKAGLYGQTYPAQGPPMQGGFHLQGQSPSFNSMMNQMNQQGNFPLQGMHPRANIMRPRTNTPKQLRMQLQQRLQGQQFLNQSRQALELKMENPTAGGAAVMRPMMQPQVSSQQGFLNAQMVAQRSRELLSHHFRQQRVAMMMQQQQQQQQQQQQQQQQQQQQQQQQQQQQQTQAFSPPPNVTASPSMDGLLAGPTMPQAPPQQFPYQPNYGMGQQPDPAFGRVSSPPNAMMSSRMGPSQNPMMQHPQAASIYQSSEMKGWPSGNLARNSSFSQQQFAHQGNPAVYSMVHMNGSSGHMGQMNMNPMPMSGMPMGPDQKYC

As to `Cc1cc(C)c2nc3nc(C)cc(C)c3c(N)c2c1`, the inhibition was 24.5% in test [1] and 57.9% (active) in test [2].
In the same order, the values of `O=C(Nc1sc2c(c1C(=O)O)CCCC2)c1ccc(Cl)cc1` are 30.9% and 50.5% (active).
Regarding `COc1ccc(O)c(-c2[nH]ncc2C(=O)c2ccccc2)c1`, the inhibition in test [1] is 26.3%; in test [2] it was 18.6%.
`CC(C)C[C@H](NC(=O)c1[nH]cnc1C(=O)N[C@@H](Cc1ccccc1)C(=O)OC(C)(C)C)C(=O)OC(C)(C)C`: the inhibition is 13.6% in test [1] and 2.92% in test [2].
`Cn1nc(C(C)(C)C)cc1C(=O)NCc1ccc(N2CCCC2=O)cc1`: the inhibition in test [1] was 10.7%; in test [2], 38.8% (active).
In the same order, the values of `CCOC(=O)c1c(-c2ccccc2)nnn1-c1nc(OCC)nc(N2CCCCC2)n1` are -15.5% and 0.51%.
Regarding `Cc1ccccc1-n1nnnc1Sc1nnnn1-c1ccccc1`, the values for the inhibition in test [1] and in test [2] were 7% and 7.79%, respectively.
Taken in the same sequence, the figures for `CCOc1cccc(/C=N/NC(=O)c2cc(-c3cccn3C)n[nH]2)c1O` were 26% and 40% (active).
`COc1ccc(N/N=C(/N=Nc2nc(C)cc(=O)[nH]2)c2ccccc2)cc1`: the inhibition in test [1] is 46.6% (active); in test [2], 30.7% (active).
In the same order, the values of `COc1ccc(C(=O)Nc2ccc(N3CCN(C(=O)c4ccccc4C)CC3)cc2)cc1` are 28.4% and 25.1%.
In the case of `CCOc1ccc(S(=O)(=O)N2CCN(C(=O)COc3ccc(Br)cc3)CC2)cc1`, the inhibition in test [1] is 14.4%; in test [2], 14.7%.
Consider `CC(=O)/C=C/c1ccc2ccccc2n1`, for which the inhibition in test [1] was -15.9%; in test [2] it was 18.8%.
Regarding `O=C1c2ccc3c4c(ccc(c24)C(=O)N1c1cccc(O)c1)C(=O)N(c1cccc(O)c1)C3=O`, the inhibition was 30.3% in test [1] and 31% (active) in test [2].
As to `Cc1cc(C(F)(F)F)c(C#N)c(SCC(=O)Nc2nc3ccccc3s2)n1`, the inhibition in test [1] was 49.7% (active); in test [2], 37.2% (active).
For `Cc1cc(SCC(=O)N/N=C/c2ccc(O)cc2O)c(C)cc1Br`, the inhibition in test [1] was 20.6%; in test [2], 23.2%.
In the same order, the values of `Cc1ccc(S(=O)(=O)CCC(=O)N2CCN(c3ccc(Cl)cc3)CC2)cc1` are -1.83% and 2.47%.
On to `O=C(Cc1ccccc1)Nc1cc(Cl)ccc1Sc1ccccc1`, for which the inhibition was 2.36% in test [1] and 5.41% in test [2].
In the same order, the values of `Cc1ccc(S(=O)(=O)N2C[C@H]3C(=O)C[C@@H](c4ccccc4)N(S(=O)(=O)c4ccc(C)cc4)[C@H]3C[C@H]2c2ccccc2F)cc1` are 6.96% and 2.52%.
Taken in the same sequence, the figures for `O=C(NC(=S)Nc1cccc2cnccc12)c1ccccc1` were 51.4% (active) and 44.1% (active).
Turning to `COc1ccc(S(=O)(=O)NCc2ccncc2)cc1NC(=O)c1ccc(Cl)cc1`, the values for the inhibition in test [1] and in test [2] were 14.2% and 4.55%, respectively.
Turning to `NC(=S)NN=C(Cc1ccccc1)Cc1ccccc1`, the inhibition in test [1] is 22.4%; in test [2], 15.6%.
Taken in the same sequence, the figures for `CS(=O)(=O)c1ccc(Sc2nc3ccccc3s2)c([N+](=O)[O-])c1` were 45.8% (active) and 19.5%.
With `O=C(c1ccc(Cl)cc1)C(Cn1cncn1)C(Sc1ccccc1)c1ccccc1` (centres undefined), the inhibition in test [1] was 14.8%; in test [2], 20.1%.
Turning to `CC(=O)Nc1ccc(NC(=O)c2ccc(N(Cc3ccccc3C)S(C)(=O)=O)cc2)cc1`, the inhibition in test [1] is -0.29%; in test [2], -7.31%.
In the same order, the values of `Cc1ccc(NC(=O)C2CCN(c3ncnc4c3nc3n4CCCCC3)CC2)cc1Cl` are -20.6% and -3.54%.
In the case of `Cc1ccc(OCC(O)CN2CCN(CC(O)COC(C)C)CC2)c(C(C)(C)C)c1` (centres undefined), the inhibition in test [1] was 8.73%; in test [2], 13.2%.
Regarding `COc1ccc(C2OC(=O)CC2C(=O)NCc2ccc(F)cc2)cc1OC` (centres undefined), the inhibition in test [1] was -5.31%; in test [2] it was -5.19%.
With `CC/C(C)=N/Nc1cccc([N+](=O)[O-])c1`, the inhibition was 2.68% in test [1] and 18% in test [2].
As for `Cc1nccc(-c2ccc(-n3cnc4ccccc43)cc2)n1`, the inhibition in test [1] was 23.8%; in test [2], 12.4%.
`CCc1ccc(N2CC(C(=O)N/N=C/c3cc([N+](=O)[O-])ccc3O)CC2=O)cc1` (centres undefined): the inhibition is -9% in test [1] and 9.04% in test [2].
On to `COc1cc(NC(=O)c2cccs2)c(C(=O)OCC(=O)c2cc(C)n(-c3ccc(F)cc3)c2C)cc1OC`, for which the inhibition in test [1] was 5.85%; in test [2], 2.26%.
With `COc1ccc(C(C(=O)NC2CCCCC2)N(C(=O)CCl)c2ccc(OC)cc2)cc1` (centres undefined), the inhibition was 64.4% (active) in test [1] and 27.2% in test [2].
